These results are taken from PubChem BioAssay (NCATS).

Values without a mark were called inactive. Results filed as inconclusive are left out. Activity calls are given as the source filed them. Unless noted, calls come from the whole dose curve; as a rule, active = well fitted curve in either direction with a large enough effect (not every such curve was filed as active); inconclusive = small, poorly fitted or top-dose-only effect, or another doubt; inactive = flat fitted curve, though single readings scatter.

The target of assay [1] is Lysosomal acid glucosylceramidase (Homo sapiens) (UniProt P04062). Put plainly: Glucocerebrosidase-p2 (AID 348; in the data active = potency below about 10 µM; note: potency is the fitted concentration of half-maximal effect). The conditions noted are these: purified GBA, blue fluorogenic substrate, 40 min. In short, it runs like this:
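Normal human glucocerebrosidase (0.2 nM) with blue fluorogenic substrate (80 uM final) in citrate/phosphate pH 5.9 with 10mM sodium taurocholate, 0.01% tween-20; 40 min RT, NaOH/glycine stop; fluorescence Ex 365/Em 440; AC50 from a titration from 0.6 nM upwards.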

Assay [2] can be described thus: AP1 Signaling Pathway (AID 357).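 Note: ME-180 reporter cells stimulated with EGF at its EC50 level; % is set by controls: 0 for no effect and ±100 for the full control effect.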 Particulars: ME-180 AP-1-bla reporter, EGF-induced, beta-lactamase ratio, 5 h; at 7.69 µM (top of the series) unless noted. In short, it runs like this:
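Cells are seeded overnight, exposed to compound titrations and an EC50 level of EGF for 5 hours at 37 °C, then loaded with CCF4 dye for 2.5 hours. Beta-lactamase activity under the AP-1 element is read as a blue/green ratio.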

The target of assay [3] is Cytochrome P450 1A2 (Homo sapiens) (UniProt P05177). Put plainly: p450-cyp1a2 (AID 410; calls by dose curve; note: potency is the fitted concentration of half-maximal effect;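 for activity change, negative = inhibition: -100% = full effect of reference inhibitor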). The conditions noted are these: recombinant CYP1A2, luciferin-ME demethylation, luminescence; series mostly up to 57 µM. The essentials:
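Luminescent demethylation readout: Luciferin-ME (100uM, equal to Km) turned over by 20nM CYP1A2 for 60 min at room temperature after NADPH regeneration addition, following 10 min compound preincubation. Normalization used 57 uM furafylline as full inhibition.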

Assay [4] can be described thus: NFAT Signaling Pathway (AID 444).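 Note: carbachol stimulus at about its EC50 of 1 µM final; % is set by controls: 0 for no effect and ±100 for the full control effect.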 Particulars: Jurkat NFAT-bla M1, carbachol, beta-lactamase ratio, 5 h; at 7.69 µM (top of the series) unless noted. In short, it runs like this:
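Jurkat cells carrying an NFAT-driven β-lactamase reporter and co-transfected muscarinic M1 receptor were treated with compound plus carbachol (1 uM final, an EC50 level) for 5 h at 37 °C. CCF4 loading followed for 1 h at RT; 460/530 nm ratio gave %activity.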

Assay [5] is described as follows: Stat Signaling Pathway (AID 446).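 Note: ME-180 cervical cancer cells given 40 pM IL-6 alongside compound; SIE-controlled beta-lactamase reporter measured as 460/530 nm FRET emission ratio; % is set by controls: 0 for no effect and ±100 for the full control effect.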 The conditions noted are these: ME-180 SIE beta-lactamase reporter, IL-6 stimulated, 5 h; at 7.69 µM (top of the series) unless noted. In short, it runs like this: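 Emission at 460 and 530 nm (excitation 405 nm) reports SIE-controlled beta-lactamase in ME-180 cells. Cells received compound with 40 pM IL-6 for 5 hrs at 37 C; data scaled between 300 pM IL-6 and 125 nM JAK-inhibitor controls.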

Assay [6] deals with Glucocorticoid receptor (Homo sapiens) (UniProt P04150). Put plainly: GR-EFC Redistribution (AID 451; calls by dose curve; note: potency is the fitted concentration of half-maximal effect). Particulars: CHO-K1 GR-EFC translocation, beta-gal luminescence, 2 h. The essentials: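 CHO-K1 cells stably expressing nuclear-localized β-gal enzyme acceptor and GR fused C-terminally to the enzyme donor fragment; ligand-driven nuclear translocation restores β-gal by complementation. Compounds titrated up to 46 uM final, 2 h at 37 °C; luminescence read.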

Assay [7] concerns the target Mitogen-activated protein kinase 10 (Mus musculus) (UniProt Q61831). Put plainly: JNK3 AlphaScreen Assay (AID 530).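 Note: kinase came from lysate of stimulated human HepG2 cells; signal reports phosphorylation of biotinylated GST-cJun 1-79 at Ser73 with 10 µM ATP; % is set by controls: 0 for no effect and ±100 for the full control effect.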 The conditions noted are these: JNK3 lysate, c-Jun phosphorylation; series mostly up to 57.1 µM. In short, it runs like this:
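Phosphorylation of biotinylated GST-cJun(1-79) at Ser73 is measured by AlphaScreen proximity luminescence. Enzyme is JNK3 in HepG2 lysates activated with interleukin-1beta and tumor necrosis factor alpha; ATP is 10 uM final.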

Assay [8] concerns the target Cytochrome P450 3A4 (Homo sapiens) (UniProt P08684). Put plainly: qHTS Assay for Activators of Cytochrome P450 3A4 (AID 885; active = well fitted curve in the direction sought with a large enough effect; an effect the other way counts as inactive or inconclusive; note: nearly all actives have a fitted effect of over 65% in size). The conditions noted are these: recombinant CYP3A4, Luciferin-PPXE luminescence, 60 min; series mostly up to 57.1 µM. In short, it runs like this:
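Activators are scored by enhanced luminescence from CYP3A4 conversion of luciferin-PPXE (25uM, equal to KM) to luciferin, after 60 min at RT with an NADPH-regenerating system.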

Assay [9] can be described thus: Confirmation and Secondary Assay for Modulators of Hemoglobin Beta Chain Splicing at IVS2 654 locus (AID 910; active = well fitted curve in the direction sought with a large enough effect; an effect the other way counts as inactive or inconclusive;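 note: per-well total GFP intensity by laser scanning cytometry after 2-day treatment; % of control where 0% means no effect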). The conditions noted are these: HeLa EGFP-654 splicing reporter, GFP fluorescence, 48 h; series mostly up to 38.3 µM. In short, it runs like this: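 HeLa cells stably carrying EGFP interrupted by mutant beta-globin IVS2-654 intron (CMV-driven) were treated with compound for 2 days at 37C; corrected splicing was scored as total peak GFP intensity per well (488 nm excitation, 500-520 nm emission).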

A short description of assay [10]: Confirmation and Secondary Assay for Modulators of Hemoglobin Beta Chain Splicing at IVS2 705 locus (AID 930; active = well fitted curve in the direction sought with a large enough effect; an effect the other way counts as inactive or inconclusive;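 note: HeLa cells stably expressing the EGFP-705 splicing reporter; GFP fluorescence per well restored by corrected splicing of the IVS2-705 intron in EGFP; % of control where 0% means no effect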). Particulars: HeLa EGFP-705 splicing reporter, GFP fluorescence, 48 h; series mostly up to 38.3 µM. The essentials:
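First, HeLa EGFP-705 cells are seeded at 500/well in Optimem with 2% FCS and left overnight. Next, compound or DMSO is added for 2 days. Finally wells are laser-scanned and total peak GFP intensity scored.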

A short description of assay [11]: Primary qHTS for small molecule stabilizers of the endoplasmic reticulum resident proteome: Secreted ER Calcium Modulated Protein (SERCaMP) assay (AID 1508630; active = well fitted curve in the direction sought with a large enough effect; an effect the other way counts as inactive or inconclusive; note: % is set by controls: 0 for no effect and ±100 for the full control effect). The conditions noted are these: SH-SY5Y GLuc-SERCaMP (Gaussia luciferase released on ER calcium loss) secretion, thapsigargin, luminescence; series mostly up to 38.4 µM. The essentials:
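The SH-SY5Y reporter protocol was run at 3 concentrations up to 38.3 uM (primary) or 11 concentrations (follow-up): 16 h compound, 100 nM thapsigargin for 4 h, then extracellular luciferase luminescence.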
On the technique in general: qHTS replaces the single test concentration by a dilution series.

Assay [12] deals with 3',5'-cyclic-AMP phosphodiesterase 4B (Homo sapiens) (UniProt Q07343). Put plainly: qHTS Assay for Inhibitors of PDE-IV (AID 607; active = well fitted activation curve with a large enough effect in the main read-out, with a control signal flat, not every such curve was filed as active; note: % of control where 0% means no effect). Particulars: HEK293 ACTOne CNG channel cells, membrane potential fluorescence; series mostly up to 22.9 µM. The essentials:
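The readout is membrane depolarisation from a cAMP-sensing CNG channel, detected with a potential dye at ex 535/em 590. Cells were HEK293-derived (endogenous PDE-IV) at 1000 cells/well, titrated up to 22.9 uM final.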

A short description of assay [13]: qHTS Assay for Identification of Small Molecule Agonists for Hypoxia Response Element Signaling Pathway (AID 914; active = well fitted activation curve with a large enough effect in the signal ratio, with a control signal flat, not every such curve was filed as active; the % refers to the signal ratio; note: % of control where 0% means no effect). Particulars: ME-180 (cervical carcinoma) HRE-bla reporter, beta-lactamase ratio, CoCl2, 17 h; activation: hits give high values. The essentials: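 Positive modulation of EC50 CoCl2-induced hypoxia response element signaling is measured in ME-180 cells with a beta-lactamase reporter. Compounds are titrated, incubation runs 17 hours, and %Activity derives from the blue/green ratio.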

Assay [14] deals with Cytochrome P450 3A4 (Homo sapiens) (UniProt P08684). Put plainly: qHTS Assay for Inhibitors and Substrates of Cytochrome P450 3A4 (AID 884; active = well fitted curve in the direction sought with a large enough effect; an effect the other way counts as inactive or inconclusive; note: potency is the fitted concentration of half-maximal effect; nearly all actives have a fitted effect of over 50% in size). The conditions noted are these: recombinant CYP3A4, Luciferin-PPXE luminescence; series mostly up to 57.1 µM. The essentials:
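Luminescent readout of luciferin produced by CYP3A4 (20 nM) dealkylation of Luciferin-PPXE, 25 uM (its KM). NADPH-driven reaction ran 60 min at RT after 10 min compound preincubation; data scaled to 57 uM ketoconazole as 100% inhibition.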

In assay [15] the target is Cytochrome P450 2C19 (Homo sapiens) (UniProt P33261). Put plainly: qHTS Assay for Inhibitors and Substrates of Cytochrome P450 2C19 (AID 899; active = well fitted curve in the direction sought with a large enough effect; an effect the other way counts as inactive or inconclusive; note: potency is the fitted concentration of half-maximal effect; nearly all actives have a fitted effect of over 60% in size). The conditions noted are these: recombinant CYP2C19, luciferin-H EGE luminescence; series mostly up to 57.1 µM. In short, it runs like this:
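NADPH-dependent conversion of Luciferin-H EGE (10uM, at KM) by 5nM enzyme in 50mM KPO4, 60 min at 37C following 10 min compound preincubation. Stopped with luciferin detection buffer; luminescence read after 20 min.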

3',5'-cyclic-AMP phosphodiesterase 4B (Homo sapiens), sequence (Q07343 whole entry, looked up): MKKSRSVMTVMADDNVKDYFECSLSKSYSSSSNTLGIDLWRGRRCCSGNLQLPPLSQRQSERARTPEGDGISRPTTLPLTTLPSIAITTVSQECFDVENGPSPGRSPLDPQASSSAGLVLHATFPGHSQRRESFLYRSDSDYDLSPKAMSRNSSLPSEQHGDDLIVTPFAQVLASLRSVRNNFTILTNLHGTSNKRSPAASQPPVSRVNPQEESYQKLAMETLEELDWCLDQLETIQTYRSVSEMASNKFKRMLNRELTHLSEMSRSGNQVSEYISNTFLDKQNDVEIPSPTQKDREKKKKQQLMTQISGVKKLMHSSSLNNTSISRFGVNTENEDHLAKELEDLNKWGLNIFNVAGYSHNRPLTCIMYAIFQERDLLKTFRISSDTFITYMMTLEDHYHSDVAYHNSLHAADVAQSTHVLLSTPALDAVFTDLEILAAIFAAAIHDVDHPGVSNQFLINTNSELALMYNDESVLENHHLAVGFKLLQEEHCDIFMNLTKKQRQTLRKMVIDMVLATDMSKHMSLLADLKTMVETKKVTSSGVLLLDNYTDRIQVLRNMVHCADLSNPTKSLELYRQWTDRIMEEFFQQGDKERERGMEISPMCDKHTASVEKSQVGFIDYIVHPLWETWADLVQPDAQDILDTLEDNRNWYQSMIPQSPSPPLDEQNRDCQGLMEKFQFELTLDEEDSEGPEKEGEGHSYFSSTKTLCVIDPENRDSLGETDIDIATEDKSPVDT
Lysosomal acid glucosylceramidase (Homo sapiens), sequence (P04062 whole entry, looked up): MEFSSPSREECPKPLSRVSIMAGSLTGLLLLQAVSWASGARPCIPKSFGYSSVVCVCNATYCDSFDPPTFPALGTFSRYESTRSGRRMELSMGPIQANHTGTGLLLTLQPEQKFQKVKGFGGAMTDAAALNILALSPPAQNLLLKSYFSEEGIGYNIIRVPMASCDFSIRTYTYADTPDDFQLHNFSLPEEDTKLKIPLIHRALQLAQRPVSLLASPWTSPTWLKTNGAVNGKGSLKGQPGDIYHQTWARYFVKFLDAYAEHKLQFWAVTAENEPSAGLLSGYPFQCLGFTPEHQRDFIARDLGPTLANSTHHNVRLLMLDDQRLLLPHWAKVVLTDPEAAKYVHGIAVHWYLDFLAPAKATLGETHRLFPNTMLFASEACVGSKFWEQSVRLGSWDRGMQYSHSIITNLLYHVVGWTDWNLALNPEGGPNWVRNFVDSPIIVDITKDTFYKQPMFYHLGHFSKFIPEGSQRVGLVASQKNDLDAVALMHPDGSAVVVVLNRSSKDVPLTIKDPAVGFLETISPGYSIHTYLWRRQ
Cytochrome P450 3A4 (Homo sapiens), sequence (P08684 whole entry, looked up): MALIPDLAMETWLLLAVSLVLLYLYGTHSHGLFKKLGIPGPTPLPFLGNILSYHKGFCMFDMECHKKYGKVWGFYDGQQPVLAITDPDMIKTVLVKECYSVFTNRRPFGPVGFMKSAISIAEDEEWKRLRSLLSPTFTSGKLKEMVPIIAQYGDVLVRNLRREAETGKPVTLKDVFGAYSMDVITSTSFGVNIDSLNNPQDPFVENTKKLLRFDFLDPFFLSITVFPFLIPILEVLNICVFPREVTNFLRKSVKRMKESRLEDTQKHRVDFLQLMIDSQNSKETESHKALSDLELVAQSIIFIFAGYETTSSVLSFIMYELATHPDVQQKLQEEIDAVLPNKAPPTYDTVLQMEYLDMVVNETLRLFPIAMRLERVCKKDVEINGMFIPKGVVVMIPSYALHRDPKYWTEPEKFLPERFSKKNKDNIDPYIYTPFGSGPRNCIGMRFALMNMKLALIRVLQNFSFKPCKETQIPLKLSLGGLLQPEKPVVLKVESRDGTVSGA
Glucocorticoid receptor (Homo sapiens), sequence (P04150 whole entry, looked up, the tested form may be a part): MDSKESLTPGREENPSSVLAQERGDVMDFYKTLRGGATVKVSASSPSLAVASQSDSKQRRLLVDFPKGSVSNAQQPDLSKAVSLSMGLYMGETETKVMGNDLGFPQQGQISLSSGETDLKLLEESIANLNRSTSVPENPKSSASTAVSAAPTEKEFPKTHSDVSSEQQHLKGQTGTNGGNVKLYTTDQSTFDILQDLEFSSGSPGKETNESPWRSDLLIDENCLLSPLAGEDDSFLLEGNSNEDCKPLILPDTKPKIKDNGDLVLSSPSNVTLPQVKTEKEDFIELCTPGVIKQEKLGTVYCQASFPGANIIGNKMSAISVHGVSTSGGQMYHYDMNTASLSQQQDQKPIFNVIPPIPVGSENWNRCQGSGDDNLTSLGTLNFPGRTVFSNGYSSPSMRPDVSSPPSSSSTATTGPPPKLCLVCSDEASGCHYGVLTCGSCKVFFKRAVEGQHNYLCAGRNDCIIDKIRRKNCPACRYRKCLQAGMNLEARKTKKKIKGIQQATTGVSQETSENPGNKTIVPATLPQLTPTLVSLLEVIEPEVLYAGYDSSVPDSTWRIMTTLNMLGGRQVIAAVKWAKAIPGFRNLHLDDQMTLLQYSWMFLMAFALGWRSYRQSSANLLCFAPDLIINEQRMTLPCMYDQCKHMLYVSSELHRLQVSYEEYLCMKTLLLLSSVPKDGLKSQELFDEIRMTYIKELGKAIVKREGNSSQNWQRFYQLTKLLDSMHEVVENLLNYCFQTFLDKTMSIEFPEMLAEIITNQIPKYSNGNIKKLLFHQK
Cytochrome P450 1A2 (Homo sapiens), sequence (P05177 whole entry, looked up): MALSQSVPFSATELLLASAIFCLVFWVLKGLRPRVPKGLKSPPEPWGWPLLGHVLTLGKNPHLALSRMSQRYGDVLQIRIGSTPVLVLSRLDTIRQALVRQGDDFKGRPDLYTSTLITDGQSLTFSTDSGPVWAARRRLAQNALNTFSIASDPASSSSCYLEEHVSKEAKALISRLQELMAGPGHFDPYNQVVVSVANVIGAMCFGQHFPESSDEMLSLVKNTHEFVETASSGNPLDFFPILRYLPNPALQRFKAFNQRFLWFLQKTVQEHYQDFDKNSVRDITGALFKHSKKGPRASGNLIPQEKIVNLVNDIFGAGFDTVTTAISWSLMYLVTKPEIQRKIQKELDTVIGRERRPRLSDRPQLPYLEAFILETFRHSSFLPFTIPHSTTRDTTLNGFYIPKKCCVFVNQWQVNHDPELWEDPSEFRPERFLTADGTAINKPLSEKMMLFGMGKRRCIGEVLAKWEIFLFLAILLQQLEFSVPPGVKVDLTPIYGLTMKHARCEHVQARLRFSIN
Cytochrome P450 2C19 (Homo sapiens), sequence (P33261 whole entry, looked up): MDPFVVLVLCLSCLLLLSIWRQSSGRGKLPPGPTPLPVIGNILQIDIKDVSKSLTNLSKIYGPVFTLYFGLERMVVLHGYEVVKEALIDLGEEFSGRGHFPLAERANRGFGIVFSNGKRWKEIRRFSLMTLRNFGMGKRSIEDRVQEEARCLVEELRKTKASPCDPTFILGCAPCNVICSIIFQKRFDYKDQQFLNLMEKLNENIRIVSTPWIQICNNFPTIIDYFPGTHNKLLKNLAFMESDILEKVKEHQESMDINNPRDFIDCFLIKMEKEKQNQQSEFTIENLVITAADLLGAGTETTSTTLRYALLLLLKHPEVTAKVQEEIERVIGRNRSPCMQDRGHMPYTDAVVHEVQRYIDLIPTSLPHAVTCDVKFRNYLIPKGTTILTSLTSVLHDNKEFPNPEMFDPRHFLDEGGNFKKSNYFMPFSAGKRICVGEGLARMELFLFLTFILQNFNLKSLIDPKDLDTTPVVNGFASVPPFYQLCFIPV

Regarding `Cc1cccc(CNc2nc(-c3ccccc3CN(C)C)nc3ccccc23)c1`, the Potency was greater than 11.4 µM in assay [1], 3.16 µM (active) in assay [3] and greater than 46 µM in [6]. In addition, the values for the activity change, negative = inhibition in [2] and in assay [4] were 20.6% and -22.2%, respectively. Moreover, the activity, negative = inhibition in assay [5] is -0.581%. Moreover, the Potency result in assay [7], in [8] and in assay [9] was “inactive” throughout. Besides, the call in [10] and in assay [11] was inactive.

Consider `COc1ncc2nc(CCc3ccccc3)c(=O)n(CCC#N)c2n1`, for which the Potency in assay [1] is greater than 11.4 µM; in assay [3], 15.8 µM (active); in [6], greater than 46 µM. In addition, the activity change, negative = inhibition in assay [2] was -1.07%; in assay [4] it was -10.8%. The activity, negative = inhibition in assay [5] was -4.61%. The Potency result in assay [7] and in assay [12] was “inactive” throughout. The activation in assay [13] is -14.7%. The outcome in [11] was inactive.

Turning to `O=S(=O)(c1ccccc1)N1CCC2(CC1)CN(Cc1nccs1)C2`, the Potency in [1] was greater than 11.4 µM. For the same compound, the activity change, negative = inhibition in assay [2] is 11.1%; in assay [4] it was -29.2%. Moreover, the Potency entry in assay [3], in [7] and in assay [12] was “inactive” throughout. For the same compound, in assay [5], the activity, negative = inhibition was 9.77%. For the same compound, in [11], the outcome was inactive.

In the case of `COCCn1c(=O)c(-c2cn(C)c3ccccc23)nc2cnc(Oc3ccccc3)nc21`, the Potency in [1] was greater than 11.4 µM; in assay [3], 10 µM (active); in assay [6], greater than 46 µM; in assay [14], 3.16 µM (active). Further, the activity change, negative = inhibition was 26.2% in assay [2] and 19.4% in assay [4]. Also, the Potency entry in assay [12] and in assay [8] was “inactive” throughout. Besides, the outcome in assay [11] was inactive.

For the compound `COc1ccc(C(=O)N2CCC[C@@]3(CCN(c4cccc(-c5ccccc5)c4)C3)C2)cc1`, the Potency in [1] is greater than 11.4 µM; in assay [3], 12.6 µM (active); in [6], greater than 46 µM; in assay [14], 3.16 µM (active); in assay [15], 7.94 µM (active). The activity change, negative = inhibition is 8.11% in assay [2] and -15.1% in assay [4]. Further, in assay [5], the activity, negative = inhibition is -9.84%. In [8], the Potency entry is “inactive”. The outcome in assay [11] was inactive.

Turning to `COC(=O)N1CCC[C@@]2(CCN(c3ncccn3)C2)C1`, the values for the Potency in assay [1] and in assay [6] were greater than 11.4 µM and greater than 46 µM, respectively. Besides, the activity change, negative = inhibition in assay [2] was 2.3%; in [4], 11.8%. Further, the Potency result in assay [3], in assay [7] and in assay [12] was “inactive” throughout. In assay [5], the activity, negative = inhibition is 8.51%. Moreover, the activation in assay [13] was 23.3%. The outcome in [11] was inactive.

Turning to `COCC(=O)N1CCC2(CCCN(c3cccc(-c4ccccc4)c3)C2)CC1`, the Potency is greater than 11.4 µM in [1], 15.8 µM (active) in [3] and greater than 46 µM in assay [6]. In addition, the activity change, negative = inhibition in assay [2] was -22.8%; in assay [4], 17%. Besides, the activity, negative = inhibition in assay [5] is -10.6%. Besides, the Potency entry in [7] and in assay [8] was “inactive” in each case. For the same compound, in assay [11], the result was inactive.

For `N#Cc1cccc(NC(=O)N2CC[C@@]3(CCCN(S(=O)(=O)c4ccccc4)C3)C2)c1`, the Potency in assay [1] was greater than 11.4 µM; in assay [3] it was 25.1 µM (active); in [14], 3.16 µM (active). In addition, the values for the activity change, negative = inhibition in [2] and in assay [4] were -14% and 3.6%, respectively. Also, the activity, negative = inhibition in assay [5] is -7.29%. The Potency entry in [7], in assay [12] and in assay [8] was “inactive” throughout. Besides, the outcome in assay [11] was inactive.
